Compounds with a hit are over-represented: about 4% of the library has one in this group of screens.
TWEAK Fn14 block – inhibitors of TWEAK-Fn14 signaling, primary screen, luciferase reporter cells, uHTS; TWEAK-stimulated Fn14 reporter cells, luciferase luminescence, 8 h; inhibition, % at 10 µM; 360,000 tested, 2% active; AID 1159606, 2016; in the data active = inhibition above about 50%
CF NFkB inh – inhibitors of PAF-induced NF-kB signaling, primary screen, cell-based, GFP fluorescence, uHTS; KKLEB NF-kB-GFP reporter, GFP fluorescence overnight; inhibition, % at 5 µM; 360,000 tested, 0.86% active; AID 588850, 2011;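 active = at least 50% inhibition at 5 µM, scaled per plate between neutral and stimulator controls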;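 also: PAF is a Pseudomonas aeruginosa culture filtrate used as stimulus; plate controls were PAF-stimulated DMSO wells for no effect and unstimulated DMSO wells for full effect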
Peg3 prom inh – Peg3 promoter-driven luciferase inhibitors, primary screen, cell-based, HeLa, luciferase luminescence; HeLa PEG-Prom luciferase reporter, overnight; inhibition, % at 20 µM; 360,000 tested, 1.7% active; AID 588405, 2011;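 active = inhibition of at least 50% at 20 µM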
KKLEB tox – cytotoxicity in KKLEB CF airway cells, primary screen, cytotoxicity control for CF NF-kB inhibitor project, cell-based, uHTS, fluorescence assay plates; KKLEB CF airway cells viability, ATPlite luminescence, overnight; hits give low values; cells stimulated with P. aeruginosa culture filtrate; activity change (cytotoxicity), % at 5 µM; 360,000 tested, 0.36% active; AID 602141, 2011;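 active = corrected activity change at or below -50% at 5 µM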
HIF-2a block – HIF-2a reporter inhibitors, primary screen, luminescence, 786-0 RCC cells. AID 624352, 2012. 360,000 tested, 0.72% active. inhibition, % at 18.8 µM. 786-0 RCC cells HIF-2a reporter, luciferase luminescence, overnight;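 active = inhibition of the luminescence signal of 40% or more relative to plate controls, in a single-dose primary screen at 18.75 µM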
TROY signal inh – inhibitors of TROY-driven NF-kB signaling, primary screen, Q293 LMP1-TROYcd cells, NF-kB luciferase, uHTS; Q293 LMP1-TROYcd NF-kB luciferase reporter, 4 h; inhibition, % at 10 µM; 360,000 tested, 0.98% active;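 active = compounds whose plate-normalised and pattern-corrected inhibition of the luciferase reporter signal at the single screening dose is 50% or more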
Mdm2 MdmX conf – retested Mdm2-MdmX interaction blockers, confirmation, cell-based, luminescence, single concentration, set 2 | shares compounds with HIF-2a block | AID 504601, 2011 | inhibition, % at 8 µM | SaOS-2 split-luciferase Mdm2/MdmX complementation | 740 tested, 99% active;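 active = mean inhibition of the luminescence signal across two replicates at or above 26 percent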
Target sequence (O15151 whole entry, looked up): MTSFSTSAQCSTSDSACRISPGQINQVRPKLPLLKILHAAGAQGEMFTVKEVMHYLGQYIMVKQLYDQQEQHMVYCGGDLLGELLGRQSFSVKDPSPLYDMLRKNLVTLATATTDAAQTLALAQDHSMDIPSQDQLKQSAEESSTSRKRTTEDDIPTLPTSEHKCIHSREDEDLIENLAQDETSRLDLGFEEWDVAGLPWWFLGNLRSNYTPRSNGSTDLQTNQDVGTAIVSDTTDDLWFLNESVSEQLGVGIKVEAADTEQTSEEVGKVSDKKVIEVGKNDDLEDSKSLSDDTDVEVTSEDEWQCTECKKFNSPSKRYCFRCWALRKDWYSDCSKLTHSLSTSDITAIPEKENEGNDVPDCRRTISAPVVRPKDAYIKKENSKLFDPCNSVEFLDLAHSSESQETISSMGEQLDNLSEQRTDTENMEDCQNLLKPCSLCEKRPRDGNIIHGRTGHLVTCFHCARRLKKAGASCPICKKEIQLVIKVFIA
Target sequence (Q00987 whole entry, looked up): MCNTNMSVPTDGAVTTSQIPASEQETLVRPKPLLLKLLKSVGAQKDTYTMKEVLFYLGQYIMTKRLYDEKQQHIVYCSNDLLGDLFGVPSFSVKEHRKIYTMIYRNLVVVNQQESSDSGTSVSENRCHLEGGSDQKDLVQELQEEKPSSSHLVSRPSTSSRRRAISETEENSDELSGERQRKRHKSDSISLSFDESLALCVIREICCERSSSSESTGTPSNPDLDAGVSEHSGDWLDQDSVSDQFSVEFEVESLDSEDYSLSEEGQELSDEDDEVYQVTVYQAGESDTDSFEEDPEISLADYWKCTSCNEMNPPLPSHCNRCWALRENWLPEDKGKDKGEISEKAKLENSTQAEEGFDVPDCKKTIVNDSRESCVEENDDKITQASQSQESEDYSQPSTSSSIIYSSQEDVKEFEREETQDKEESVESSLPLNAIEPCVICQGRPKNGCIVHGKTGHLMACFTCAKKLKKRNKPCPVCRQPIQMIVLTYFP
HIF-2a inh conf – HIF-2a reporter inhibitor retest, confirmation, luminescence, 786-0 RCC cells | shares compounds with HIF-2a block | HIF-2a luciferase reporter luminescence, overnight | inhibition, % at 18.8 µM | 1,800 tested, 56% active | AID 651580, 2012;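 active = mean inhibition across four replicates of at least 40 percent at the single tested concentration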
HIF-1a counter – HIF-1a luciferase reporter signal reduction – MiaPaCa-2 cells, single concentration, counter-screen for HIF-2a inhibitor project, confirmation | shares compounds with HIF-2a block | MiaPaCa-2 HIF-1a luciferase reporter, desferoxamine, overnight | inhibition, % at 18.8 µM | 1,800 tested, 72% active | AID 651589, 2012;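 active = mean inhibition of the reporter signal across four replicates at the single tested dose of 50% or more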
Starred values were filed as active, the others as inactive; x = no result shown.

SMILES	TWEAK Fn14 block	CF NFkB inh	Peg3 prom inh	KKLEB tox	HIF-2a block	TROY signal inh	HIF-2a inh conf	HIF-1a counter	others
CCn1c(Cl)c(C=O)s/c1=N\S(=O)(=O)c1ccccc1	98.9*	87.9*	104.8*	-85.1*	94.9*	35.9	98.7*	104.9*	Mdm2 MdmX conf=103.2*
CN(C)c1nc(NCc2ccccc2)nc(N/N=C/c2cccc(Br)c2)n1	-12.9	8.1	-0.8	3.9	-5.8	9.1	x	x
CC(O)(c1ccc(F)c(F)c1)c1nc(-c2ccoc2)cs1 (configuration not stated)	18.0	-19.6	6.8	-3.6	-16.2	-14.4	x	x
Cc1ccc2ncnc(Nc3ccccc3)c2c1	11.1	27.6	-5.8	-15.4	-15.3	2.1	x	x
COc1ccc(NC(=S)N2CCN(S(C)(=O)=O)CC2)cc1	1.0	28.3	4.2	-8.8	11.1	-11.8	x	x
O=c1cc(-c2c(F)c(F)c(F)c(F)c2F)oc2ccccc12	5.7	-7.4	84.0*	-6.5	61.5*	65.7*	32.7	80.0*
COc1ccc(/C=C/C(O)=C2/C(=O)N(C)C3(C)CC2c2ccccc2O3)cc1 (configuration not stated)	27.5	6.9	29.3	-6.5	54.5*	-14.1	-4.5	53.5*
O=C(Nc1ccc(Cl)cc1)/C(=C/c1cccc(O)c1)c1nc2ccccc2s1	104.4*	90.0*	101.1*	-90.8*	90.6*	82.7*	94.7*	106.0*	Mdm2 MdmX conf=102.5*
Cn1c(=O)n(C)c2cc(NC(=O)CCl)ccc21	17.2	-79.8	-41.7	-3.3	51.0*	-6.0	22.9	80.9*
COC(=O)c1nc(NC(=O)C(C)(C)C)n[nH]1	9.8	19.6	25.3	-4.6	19.9	14.1	x	x
Cc1ccc(C23OC(=O)C(C)(C)C2OC(=O)C3(C)C)cc1 (configuration not stated)	-14.8	-1.9	8.7	9.7	20.9	6.9	x	x
Cc1cc(C)nc(NC(=O)c2ccc(C)o2)n1	14.8	17.6	-18.7	-0.5	9.7	-0.3	x	x
O=C(O)c1ccc(N/N=C/c2ccncc2)cc1	35.4	-1.6	-10.5	3.9	-32.8	0.6	x	x
O=C(Cn1ncc(Cl)c(Cl)c1=O)c1ccc(Cl)cc1	83.5*	47.7	108.1*	-2.8	96.1*	12.6	-7.0	105.8*
O=[N+]([O-])c1ccc(O)c(-c2nc(-c3ccccc3)c(-c3cccs3)[nH]2)c1	25.1	62.3*	33.9	-59.6*	-4.0	37.4	x	x	Mdm2 MdmX conf=95.2*
NC(c1csc(Nc2nncc3ccccc23)n1)C1CCCCC1 (configuration not stated)	19.7	7.6	113.0*	-21.2	68.3*	8.8	-6.1	106.5*
CCN(CC)C(=O)[C@H]1CC(CC(=O)NCc2cccc(C(F)(F)F)c2)C(=O)N2CCc3c([nH]c4ccc(OC)cc34)[C@]12C (some centres not stated)	18.6	-1.4	6.5	0.5	3.6	9.0	x	x
CN=c1scc(C)n1/N=C/c1ccc(O)c(O)c1O	21.1	-20.4	-31.3	9.3	10.8	-48.1	x	x
COCCN(C(=O)Cn1nnc2ccccc21)C(C(=O)NC1CCCC1)c1ccc(OC)cc1OC (configuration not stated)	13.7	10.0	4.8	0.6	5.4	-8.1	x	x
CCN(CC)S(=O)(=O)c1ccc2c(c1)c(=O)c(C(=O)NCc1ccco1)cn2C	0.0	2.4	21.8	-7.1	19.5	-5.2	x	x

Screening data from PubChem.
